Measurements reported in PubChem BioAssay AID1851 (National Center for Advancing Translational Sciences (NCATS), 2009).
Values joined by “and” are separate entries in the source; they are usually repeats but may differ in a detail not shown here. Identical values can stand only once. The whole screen tested about 16,000 compounds, of which about 5,800 (36%) were called active. Another 23% or so got no clear call; they are omitted. Calls come from the whole dose curve; as a rule, active = well fitted curve in the direction sought with a large enough effect; inconclusive = small, poorly fitted or top-dose-only effect, or effect the other way; inactive = no such curve, though single readings can be large or run the other way. Some of the results follow. The source holds several records for some structures; these can differ, active in one and inactive in another.

target: Cytochrome P450 2C19 (Homo sapiens) (UniProt P33261); test: Cytochrome panel assay with activity outcomes; conditions: recombinant CYP, pro-luciferin dealkylation, luminescence, p450-cyp2c19; series mostly up to 57.1 µM; activity, negative = inhibition: at the top concentration
Sequence (P33261 whole entry, looked up): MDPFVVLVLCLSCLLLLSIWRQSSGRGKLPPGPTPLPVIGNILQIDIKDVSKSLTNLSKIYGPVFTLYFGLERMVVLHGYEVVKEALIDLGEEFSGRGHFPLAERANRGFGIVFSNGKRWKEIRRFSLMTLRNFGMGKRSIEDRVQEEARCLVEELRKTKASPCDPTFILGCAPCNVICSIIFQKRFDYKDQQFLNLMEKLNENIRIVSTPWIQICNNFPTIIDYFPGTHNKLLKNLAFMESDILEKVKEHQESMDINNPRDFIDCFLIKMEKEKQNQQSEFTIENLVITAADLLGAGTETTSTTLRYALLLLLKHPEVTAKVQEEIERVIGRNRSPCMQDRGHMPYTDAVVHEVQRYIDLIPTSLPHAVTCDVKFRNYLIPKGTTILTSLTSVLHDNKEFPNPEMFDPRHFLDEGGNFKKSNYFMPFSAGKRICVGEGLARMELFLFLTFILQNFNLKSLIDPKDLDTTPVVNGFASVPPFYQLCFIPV
% is set by controls: 0 for no effect and ±100 for the full control effect.

SMILES	activity, negative = inhibition	AC50
FC(F)(F)c1cc(-c2ccco2)nc(NCCc2ccccc2)n1		1.78 µM (active)
COc1ccc2[nH]cc(CCNc3ncncc3-c3cccnc3)c2c1		3.16 µM (active)
O=C1C2C3C=CC(C3)C2C(=O)N1c1ncn[nH]1 (configuration not stated)	-7.13% (inactive)	
COc1cccc(/C=N/NC(=O)c2cccc([N+](=O)[O-])c2)c1OS(=O)(=O)c1ccc(C)cc1		4.47 µM (active)
Cn1c(-c2ccc(CN3CCCCC3)o2)nc2ccccc21	-21.4% (inactive)	
COC(=O)C/C=C\[C@H](C)[C@@H](OC)c1ccccc1Br	-6.61% [at 11.4 µM] (inactive)	
O=C(O)CN(CCN(CC(=O)O)CC(=O)O)CCN(CC(=O)O)CC(=O)O	-18.6% (inactive)	
Cc1cccc(NC2=NC(=S)N(c3ccc(C(=O)O)cc3)C23CCCCC3)c1	-54.6% (inactive)	
O=C(O)CCc1nc(-c2ccccc2-n2cccc2)no1	-29.3% [at 11.4 µM] (inactive)	
O=C1C[C@@H](O)[C@@H](O)[C@H]2[C@@H]3C(=O)N(C4CCCCC4)C(=O)[C@@H]3CC[C@H]12	13.8% [at 11.4 µM] (inactive) and 12.1% [at 11.4 µM] (inactive) and 0.0924% [at 11.4 µM] (inactive)	
C[C@]12CC3CC(N)(C1)C[C@@](C)(C3)C2		inactive and 10 µM (active)
O=C(CC1C(=O)NCCN1C(=S)Nc1ccccc1)Nc1ccc2c(c1)OCCO2 (configuration not stated)		11.2 µM (active)
COCCN(C(=O)c1ccco1)c1nnc(-c2ccc(OC)cc2)s1		15.8 µM (active)
O=C(CCOc1ccccc1)Nc1ccccc1		3.55 µM (active)
S=c1[nH]nc(C2CCCCC2)n1/N=C/c1cccs1		0.708 µM (active)
CC(=O)SC[C@@H](Cc1ccccc1)C(=O)NCC(=O)OCc1ccccc1		0.126 µM (active)
O=C(Cn1c(-c2cscn2)nc2ccccc21)Nc1cc(F)ccc1F		3.16 µM (active)
Cc1cccc(N(CC(=O)NC2CCCC2)C(=O)c2cc3cc4cccc(C)c4nc3s2)c1C		3.98 µM (active)
CSc1nsc(SCc2ccc(Cl)cc2)n1		0.447 µM (active)
COc1ccc(/C=N\NC(=O)O)cc1	11% [at 11.4 µM] (inactive)	
ON(CCc1ccccn1)Cc1ccccc1	-32.5% [at 11.4 µM] (inactive)	

SMILES	activity, negative = inhibition	AC50
CCn1c2ccccc2c2cc(NC(=O)CSc3nnc(-c4ccc(OC)c(OC)c4)n3N)ccc21		7.94 µM (active)
NNC(=O)CNC(c1ccccc1)c1cc(Br)ccc1NC(=O)c1ccccc1Br (configuration not stated)		7.08 µM (active)
COc1ccccc1CNc1ncncc1-c1cccnc1		10 µM (active)
COc1ccc(-n2c(=O)c(-c3ccc(F)c(F)c3)nc3cncnc32)cc1	-25.4% (inactive)	
COC(=O)c1cc(Br)c(=O)n(CCc2ccc(O)cc2)c1		3.55 µM (active)
Cc1cc(C(=O)OCC(=O)NCCC(C)C)c2ccccc2n1		14.1 µM (active)
O=C(NCCNc1ccc([N+](=O)[O-])cc1)c1ccccc1Br		7.94 µM (active)
O=C(CCN1C(=O)c2ccccc2C1=O)Oc1ccc2ccccc2c1	-7.77% (inactive)	
CCCNC(=O)OC[C@@H]1O[C@H](CCO/N=C(\C)CCN2CCCCc3nc(C)c(C)cc32)C=C[C@@H]1Oc1ccc(OC)cc1	-12.9% [at 11.4 µM] (inactive)	
c1cncc(CNc2nc(-c3ccc4c(c3)OCO4)nc3ccccc23)c1		10 µM (active)
Nc1ccccc1N=Nc1c(S(=O)(=O)O)cc2cc(S(=O)(=O)O)cc(O)c2c1O	-13.7% [at 11.4 µM] (inactive)	
Cc1sc(NC(=O)C2CCCCC2)c(C#N)c1-c1ccccc1		2.82 µM (active)
CCCCCCCCN1C(=O)N(C)C(N(O)C(=O)NC)C1(C)C (configuration not stated)		7.08 µM (active)
COc1ccc(-n2c(=S)[nH]c3cc(C(=O)NCCCN4CCCC4=O)ccc3c2=O)cc1		39.8 µM (active)
COc1ccc(-c2cc(CNC(C)=O)on2)cc1	-17.8% (inactive)	
Cc1nn(-c2ccc(Cl)cc2)c2sc(C(=O)c3c(N)n(C)c(=O)n(C)c3=O)cc12	-25.1% (inactive)	
Cc1ccc2nc(Nc3nc(-c4ccccc4)cc(=O)[nH]3)nc(C)c2c1		3.16 µM (active)
Nc1nc(Nc2ccccc2)nc2c1ncn2[C@@H]1O[C@@H](CO)[C@H](O)[C@H]1O		0.631 µM (active)
N#CCCn1c(=O)c(CCc2ccccc2)nc2cnc(Nc3ccccc3)nc21	2.05% (inactive)	
CCOC(=O)c1ccc(-c2ccc(CO)o2)cc1		28.2 µM (active)
[N-]=[N+]=NC[C@@H]1O[C@@H](n2cnc3c(N)ncnc32)[C@@H]2O[C@@H]21	18.5% [at 11.4 µM] (inactive)	

SMILES	activity, negative = inhibition	AC50
CC12c3ccccc3C(c3ccccc31)C1C(=O)N(Cc3cccnc3)C(=O)C12 (configuration not stated)		1.26 µM (active)
CCNc1ncc2nc(-c3cccs3)c(=O)n(C[C@H]3CCCO3)c2n1	-9.35% (inactive)	
O=C(Nc1cccc(F)c1)N1CC[C@@]2(CCCNC2)C1	-4.59% (inactive)	
CC(=O)Oc1ccc2ccccc2c1C(NC(=O)Cc1ccccc1)c1ccc(Cl)cc1 (configuration not stated)		1.26 µM (active)
c1csc(CNc2nc(-c3ccc4c(c3)OCO4)nc3ccccc23)c1		3.16 µM (active)
Cc1ccc2c(c1)C1(SCCS1)C(=O)N2		25.1 µM (active)
O=C(N/C(=C\c1cccnc1)C(=O)N1CCOCC1)c1cccc(Br)c1	-4.28% (inactive)	
COc1cc(/C=N/O)cc(Br)c1OCc1ccc(Cl)cc1		1.58 µM (active)
COc1cc2nc(N(C)CCCNC(=O)[C@@H]3CCCO3)nc(N)c2cc1OC	-17.6% [at 25.6 µM] (inactive)	
COc1ccccc1CCn1c(=O)c(-c2cn(C)c3ccccc23)nc2cncnc21		0.316 µM (active)
NCCNS(=O)(=O)c1ccc(N)cc1	-4.78% [at 11.4 µM] (inactive)	
Cc1ccc(C)c(/C(=N\N=C(N)N)C2CC2)c1	-19.5% [at 11.4 µM] (inactive)	
COc1ccc(C(=O)N2CCC3(CCCN(Cc4ccccc4OC)C3)CC2)cc1	-4.97% (inactive)	
Cn1cccc1C(=O)N1CCC[C@@]2(CCN(Cc3ccc(C#N)cc3)C2)C1	11.3% (inactive)	
CCCCC1(C)Nc2ccccc2-c2nc3ccccc3n21 (configuration not stated)		0.708 µM (active)
FC(F)(F)c1cccc(N2CCN(CC3CC4C=CC3C4)CC2)c1 (configuration not stated)		8.91 µM (active)
CC1CC(C)CN(CCCNC(=O)C2CCCN(c3nnc(N4CCCC4=O)s3)C2)C1 (configuration not stated)	-4.77% (inactive)	
CC(=O)NS(=O)(=O)c1ccc(NC(=S)NC(=O)c2ccco2)cc1	7.63% (inactive)	
COc1ccc(C(=O)Nc2ccc3c(c2)nc(CN2CCN(C(C)=O)CC2)n3C)cc1	2.91% (inactive)	
COc1ccc(-c2c(C)oc3c(CN4CCN(CCO)CC4)c(O)ccc3c2=O)cc1OC	-21.7% (inactive)	
